According to PubChem BioAssay (NCI):
Compounds without any hit were thinned out: in the full panel of roughly 79,000, 15% have a hit. No stated cut-off is given here; in the data, active means growth inhibition above about 70%; inactive means the rest. Where a SMILES comes first, the peptide text is derived from it. The star is where a group is joined. Boc = CC(C)(C)OC(=O)*; OSu = O=C1CCC(=O)N1O*

Experiments:
[1] = NCI Yeast Anticancer Drug Screen. Data for the rad50 strain (AID 155);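 further: 0% = growth of vehicle-only cultures of the same strain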; conditions: S. cerevisiae rad50 strain growth inhibition; at 50.0 µM; hits give high values
Procedure, shortened: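 Readout: growth inhibition relative to vehicle-treated cultures. Compound exposure was carried out in a genetically defined yeast strain deficient in DNA damage repair.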

[2] = NCI Yeast Anticancer Drug Screen. Data for the mec2-1 strain (AID 157); conditions: S. cerevisiae mec2-1 strain, at 50.0 µM, hits give high values
Procedure, shortened: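 Mutant yeast (mec2-1) grown with compound; growth inhibition relative to vehicle control reported.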

[3] = NCI Yeast Anticancer Drug Screen. Data for the sgs1 mgt1 strain (AID 161);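 further: 0% = growth of cultures given vehicle only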; conditions: S. cerevisiae sgs1 mgt1 strain, at 50.0 µM, hits give high values
Procedure, shortened: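 Percent growth inhibition was derived by comparing compound-exposed mutant yeast with vehicle-exposed cultures. The strain carries alterations in DNA damage repair.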

[4] = NCI Yeast Anticancer Drug Screen. Data for the cln2 rad14 strain (AID 165);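 further: 0% = growth equal to vehicle treated cultures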; conditions: S. cerevisiae cln2 rad14 strain, at 50.0 µM, hits give high values
Procedure, shortened: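 Readout is yeast growth inhibition versus vehicle-treated controls, using a strain with cln2 and rad14 alterations exposed to compound.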

[5] = NCI Yeast Anticancer Drug Screen. Data for the bub3 strain (AID 167); conditions: S. cerevisiae bub3 mutant strain, at 50.0 µM, hits give high values
Procedure, shortened: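 Readout: yeast growth inhibition, expressed relative to vehicle-only wells. The test organism is a mutant strain from a panel with lesions in DNA repair or checkpoint genes.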

[6] = NCI Yeast Anticancer Drug Screen. Data for the mlh1 rad18 strain (AID 175); conditions: S. cerevisiae mlh1 rad18 strain growth inhibition; at 50.0 µM; hits give high values
Procedure, shortened: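 Genetically defined yeast (DNA repair-deficient) exposed to compounds; growth inhibition determined relative to vehicle.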

Measured: growth inhibition

CC(=O)c1c2c(cc3c1CC1(C3)Cc3cc4c(c(C(C)=O)c3C1)CCC4)CCC2
inactive: [1] -21.5% | [2] -31.4% | [3] -4% | [4] -5.45% | [5] -3.35% | [6] -30.6%

O=C(O)/C=C(/Br)c1ccccc1
inactive: [1] -28.9% | [2] 7.9% | [3] -13.8% | [4] -1.55% | [5] 1.4% | [6] -24.4%

COc1nc(NC2OC(COC(C)=O)C(OC(C)=O)C(OC(C)=O)C2OC(C)=O)c(C(=O)CCl)c(=O)[nH]1 (configuration not stated)
inactive: [1] 3.75% | [2] 6.5% | [3] 8.45% | [4] -0.4% | [5] -2.2% | [6] 13.7%

CCCOC(=O)c1c(C)c(C)cc(C)c1C
inactive: [1] 5.9% | [2] 1.75% | [3] 14.6% | [4] 11.8% | [5] -1.3% | [6] -12.3%

CC1=C(c2cc(C(=O)Nc3ccc(Cl)cc3)nc(=S)[nH]2)Sc2ccccc2N1
inactive: [1] -30.9% | [2] -15.2% | [3] -46% | [4] -1.45% | [5] -5.65% | [6] -35.4%

Cc1cccc(N=Cc2ccc(Cl)cc2Cl)c1C
inactive: [1] 34.6% | [2] 20.1% | [3] 26.7% | [4] 28.6% | [5] 19% | [6] 31.6%

O=C(NC[N+]12CCO[B-]1(c1ccc(Cl)cc1)OCC2)c1ccccc1O (configuration not stated)
inactive: [1] 19.2% | [2] 0.25% | [3] 24.1% | [4] 25% | [5] 24% | [6] 56.3%

CN1C/C(=C\c2ccc(C(=O)O)cc2)C(=O)/C(=C/c2ccc(C(=O)O)cc2)C1
inactive: [1] 33.3% | [2] 5.35% | [3] 28.1% | [4] 20.9% | [5] -5% | [6] 19.7%

CC1(C2c3ccccc3CC2OC2CCCCO2)CO1 (configuration not stated)
inactive: [1] -8.35% | [2] -10.6% | [3] -9.5% | [4] -10.2% | [5] -5.75% | [6] 2.35%

CC1=C(/C=C/C(C)=C/C=C/C(C)=C/C=C/C=C(C)/C=C/C=C(\C)C=O)C(C)(C)CCC1
inactive: [1] -18.2% | [2] 4.85% | [3] -9.4% | [4] -1.4% | [5] 4.75% | [6] 0.8%

Fc1ccccc1C1CC(c2ccc3ccccc3c2)=Nc2ccccc2S1 (configuration not stated)
inactive: [1] 30.9% | [2] 12.1% | [3] 18.4% | [4] 13.4% | [5] 10.4% | [6] 34.4%

COc1ccc(-n2cc[n+](C)c2/C=N\O)cc1
inactive: [1] -3.1% | [2] 0.95% | [3] 3.2% | [4] -43.3% | [5] -31.8% | [6] -13.6%

CC1CC(=O)N2CCCNC2=C1C#N (configuration not stated)
inactive: [1] -0.55% | [2] 4.6% | [3] 12.8% | [4] 19.2% | [5] 3.75% | [6] 26.1%

O=C(O)c1ccccc1SC(Sc1ccccc1C(=O)O)c1ccc(Cl)cc1
inactive: [1] 4.8% | [2] -9.15% | [3] -9% | [4] -11.9% | [5] -4.1% | [6] 15.2%

O=C(O)C1C2C=CC(O2)C1C(=O)NCc1ccncc1 (configuration not stated)
inactive: [1] -10% | [2] 14.7% | [3] -7.8% | [4] -30.1% | [5] -32.5% | [6] 3.35%

CCCNC(=O)c1nc(SC)sc1NC(=O)c1ccccc1
inactive: [1] 10.3% | [2] 3.5% | [3] -50.1% | [4] 17.6% | [5] 1.95% | [6] 10.9%

CC(=O)OCC(C)Cc1ccc(C(C)(C)C)cc1 (configuration not stated)
inactive: [1] 3% | [2] 0.3% | [3] 0.7% | [4] -4% | [5] 9.6% | [6] -2.4%

O=C1OC(c2cccc(Cl)c2)=N/C1=C\c1cccc([N+](=O)[O-])c1
inactive: [1] 15.5% | [2] 12.3% | [3] 24.6% | [4] 18.9% | [5] 17.6% | [6] 2%

CCCCOC(=O)NC(=O)c1cc2cccc(OC)c2oc1=O
inactive: [1] 17.1% | [2] 21.6% | [3] 14.4% | [4] 14.3% | [5] 14.8% | [6] 10.2%

c1ccc(CSc2nc3ccccc3nc2-c2cccs2)cc1
inactive: [1] -48.7% | [2] -51.9% | [3] -34.5% | [4] -1.85% | [5] -51.9% | [6] -29.8%

Cc1cccc(C)c1OC(=O)/C=C/c1ccccc1
inactive: [1] 31.3% | [2] -10.5% | [3] 33% | [4] -11.2% | [5] -11.8% | [6] 1.05%

O=C(/C=C/c1ccc(Cl)cc1)c1ccncc1
inactive: [1] 33.5% | [2] 0% | [3] 11.6% | [4] 18% | [5] 16.1% | [6] 33.9%

CCOC(C[N+](C)(C)C)OCC
inactive: [1] 9.7% | [2] -25.6% | [3] 2.4% | [4] 8% | [5] 30% | [6] 0.3%

O=C(O)CCC(=O)Nc1ccc(F)cc1
inactive: [1] 9.9% | [2] 26.6% | [3] 4.7% | [4] -86.3% | [5] 7.3% | [6] 1%

COC1OC(CBr)C(OC(=O)c2ccccc2)C(OC(C)=O)C1OC(C)=O (configuration not stated)
inactive: [1] -23.9% | [2] -4.6% | [3] -12.2% | [4] 11% | [5] -1.5% | [6] -22.8%

CCOC(=O)/C=C/c1ccccn1
inactive: [1] -15.3% | [2] -9.5% | [3] -35.5% | [4] 11.9% | [5] -12.8% | [6] -25.6%

Brc1ccncc1
inactive: [1] -10.7% | [2] -47.5% | [3] -1.55% | [4] 3.35% | [5] -21.9% | [6] -13.6%

c1ccc(-n2nnnc2-c2nnnn2-c2ccccc2)cc1
inactive: [1] -7.35% | [2] -5.2% | [3] -1.5% | [4] -18.7% | [5] 20.7% | [6] -11%

Cc1ccc2nnc(NS(=O)(=O)c3cc(C)c(Cl)cc3S)n2n1
inactive: [1] -30.3% | [2] -7.75% | [3] -24.9% | [4] -16.9% | [5] -0.9% | [6] -25.4%

NC(CC1C=CCCC1)C(=O)O (configuration not stated)
inactive: [1] -26.4% | [2] -16.1% | [3] 1.85% | [4] -52.3% | [5] 7.1% | [6] -4.3%

CC(C)(C)OC(=O)NC(Cc1ccc(O)cc1)C(=O)NC(CCCCN)C(=O)NC(Cc1ccc(O)cc1)C(=O)NC(CCCCN)C(=O)ON1C(=O)CCC1=O (configuration not stated) (Boc-YKYK-OSu; configuration not given here)
inactive: [1] -12.2% | [2] -15.5% | [3] -6.7% | [4] 29.1% | [5] -2.8% | [6] 4.45%

CC1(C(=O)N2c3ccccc3C=CC2C#N)CC2C=CC1C2 (configuration not stated)
inactive: [1] -19.9% | [2] 4.6% | [3] 1.9% | [4] 7.6% | [5] -2.4% | [6] -15.9%

ClCCCCCOCCCCCCl
inactive: [1] 8.15% | [2] 1.25% | [3] -1.5% | [4] -11.7% | [5] -4.75% | [6] -1.05%

NC(=O)C(=O)n1ncc(Cl)c(Cl)c1=O
inactive: [1] 2.65% | [2] -3% | [3] 1.05% | [4] 6.55% | [5] 8.25% | [6] -4.1%

CCOC(=O)Nc1ccc(NC(C)=O)cc1
inactive: [1] 2.45% | [2] 0.65% | [3] 1.3% | [4] -62.7% | [5] -23.8% | [6] -22.6%

CC1(C)COC(=O)OC1
inactive: [1] 17.8% | [2] 11.5% | [3] 16.4% | [4] 12.8% | [5] 14.8% | [6] 16.9%

O=c1[nH]c2cc(Cl)c([N+](=O)[O-])cc2c2ccc(Cl)cc12
inactive: [1] 3.15% | [2] -7.7% | [3] -1.6% | [4] -10.7% | [5] 3.1% | [6] 8.05%

COc1cc(C=C2C(=O)OC(C)(C)OC2=O)cc(OC)c1OC
inactive: [1] 3.45% | [2] -22.1% | [3] -11.3% | [4] 24.3% | [5] -21.5% | [6] 9.05%

Cn1cnc(CC(=O)O)c1
inactive: [1] 4.85% | [2] -6.6% | [3] -12.5% | [4] 5.25% | [5] 11% | [6] -0.05%

O=C(OC1CCc2ccccc2C1)c1ccc(N=Nc2ccccc2)cc1 (configuration not stated)
inactive: [1] 24.5% | [2] 5.55% | [3] 20.7% | [4] -39.8% | [5] 5.95% | [6] 18.9%

COC(=O)C[C@H]1CCC2(OCCO2)[C@]1(C)C(=O)OC
inactive: [1] -10.7% | [2] -11.6% | [3] -11.2% | [4] -23.4% | [5] -6.9% | [6] -27.1%

Nc1ccc(C(=O)O)cn1
inactive: [1] -20.4% | [2] -11.1% | [3] 29.6% | [4] -34.5% | [5] 9.95% | [6] -0.45%
